# Data reported in article PMC7862700, “An all-to-all approach to the identification of sequence-specific readers for epigenetic DNA modifications on cytosine”.
# Tests used:
# Assay in all cases: DAPPL (digital affinity profiling via proximity ligation, sequencing); 10 mM Tris-HCl pH 7.5, 50 mM NaCl, 1 mM DTT, 4% glycerol, room temperature, 30 min; GST-TFs on glutathione beads, 16-mer random dsDNA library, 0.1% formaldehyde crosslink after washing; high values mean tight binding
# FEV = molecular target: T1, FEV (Homo sapiens, UniProt Q99581 1-238); conditions: protein: recombinant; tags: N-terminal GST; dsDNA, one strand shown
# T1 sequence: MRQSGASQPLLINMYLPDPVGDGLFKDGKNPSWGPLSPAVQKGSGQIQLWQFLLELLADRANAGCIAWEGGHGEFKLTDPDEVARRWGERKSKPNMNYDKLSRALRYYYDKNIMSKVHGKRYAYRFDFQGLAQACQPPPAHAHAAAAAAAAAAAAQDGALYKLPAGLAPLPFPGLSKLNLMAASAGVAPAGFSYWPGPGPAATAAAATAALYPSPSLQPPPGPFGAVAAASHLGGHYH
# Summary of the method: (§1)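 Human transcription factors fused to GST were expressed in yeast, captured on glutathione beads, given DNA barcodes and pooled with a GST-only negative control. Pools were incubated with 200 nmole of a 16-mer random double-stranded DNA library in Tris/NaCl/DTT/glycerol buffer at room temperature for 30 min. They were then washed, crosslinked with 0.1% formaldehyde, proximity-ligated (BsaI/T4 ligase, 1 h, 37 °C), PCR-amplified and sequenced on an Illumina NextSeq500. Binding signal is each 6-mer's read frequency for a factor divided by its frequency for the GST control.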
# ETV5 = ETV5 (Homo sapiens, UniProt P41161 1-510); conditions: protein: recombinant; tags: N-terminal GST; dsDNA, one strand shown
# Chain of ETV5 (P41161 whole entry): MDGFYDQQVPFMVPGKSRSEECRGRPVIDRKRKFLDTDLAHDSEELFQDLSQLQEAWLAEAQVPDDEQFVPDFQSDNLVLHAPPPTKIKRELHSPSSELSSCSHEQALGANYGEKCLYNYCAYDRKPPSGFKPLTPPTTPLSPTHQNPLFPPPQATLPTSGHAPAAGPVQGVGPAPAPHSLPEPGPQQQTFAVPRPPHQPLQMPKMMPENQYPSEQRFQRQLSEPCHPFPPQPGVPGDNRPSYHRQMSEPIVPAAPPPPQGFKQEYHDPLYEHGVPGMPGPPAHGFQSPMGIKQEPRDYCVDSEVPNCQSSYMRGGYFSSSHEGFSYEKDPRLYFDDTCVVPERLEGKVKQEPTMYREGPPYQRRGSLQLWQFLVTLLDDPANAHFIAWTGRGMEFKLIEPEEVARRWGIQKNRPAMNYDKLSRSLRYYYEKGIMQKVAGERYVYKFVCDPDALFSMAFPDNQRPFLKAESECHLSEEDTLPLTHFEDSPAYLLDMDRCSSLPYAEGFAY
# Summary of the method: as §1
# HSF1 = HSF1 (Homo sapiens, UniProt Q00613 1-529); conditions: protein: recombinant; tags: N-terminal GST; chain copies: 3; dsDNA, one strand shown
# Chain of HSF1 (Q00613 whole entry): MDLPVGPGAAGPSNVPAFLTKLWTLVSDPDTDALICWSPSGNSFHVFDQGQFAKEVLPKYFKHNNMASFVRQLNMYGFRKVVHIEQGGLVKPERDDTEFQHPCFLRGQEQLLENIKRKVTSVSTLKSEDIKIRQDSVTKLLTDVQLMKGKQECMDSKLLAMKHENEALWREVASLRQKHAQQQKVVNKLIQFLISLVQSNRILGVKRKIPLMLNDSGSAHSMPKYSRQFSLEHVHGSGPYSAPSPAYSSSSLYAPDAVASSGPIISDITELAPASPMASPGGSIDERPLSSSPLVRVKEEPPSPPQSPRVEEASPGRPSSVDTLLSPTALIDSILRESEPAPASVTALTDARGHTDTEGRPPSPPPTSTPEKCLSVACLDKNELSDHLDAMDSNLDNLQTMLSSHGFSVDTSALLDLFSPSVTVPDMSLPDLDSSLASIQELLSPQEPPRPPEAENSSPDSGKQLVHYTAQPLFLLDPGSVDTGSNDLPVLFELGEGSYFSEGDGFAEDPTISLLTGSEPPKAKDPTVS
# Summary of the method: as §1
# SPIC = molecular target: T2, SPIC (Homo sapiens, UniProt Q8N5J4 1-248); conditions: protein: recombinant; tags: N-terminal GST; dsDNA, one strand shown
# T2 sequence: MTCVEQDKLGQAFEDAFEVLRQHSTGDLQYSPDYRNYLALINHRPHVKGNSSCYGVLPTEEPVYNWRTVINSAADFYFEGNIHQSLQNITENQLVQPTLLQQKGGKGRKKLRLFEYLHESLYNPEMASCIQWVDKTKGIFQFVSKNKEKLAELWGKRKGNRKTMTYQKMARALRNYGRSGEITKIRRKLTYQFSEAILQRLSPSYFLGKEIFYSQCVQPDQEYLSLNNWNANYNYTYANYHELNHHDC
# Summary of the method: as §1
# ELF4 = ELF4 (Homo sapiens, UniProt Q99607 1-663); conditions: protein: recombinant; tags: N-terminal GST; dsDNA, one strand shown
# Chain of ELF4 (Q99607 whole entry): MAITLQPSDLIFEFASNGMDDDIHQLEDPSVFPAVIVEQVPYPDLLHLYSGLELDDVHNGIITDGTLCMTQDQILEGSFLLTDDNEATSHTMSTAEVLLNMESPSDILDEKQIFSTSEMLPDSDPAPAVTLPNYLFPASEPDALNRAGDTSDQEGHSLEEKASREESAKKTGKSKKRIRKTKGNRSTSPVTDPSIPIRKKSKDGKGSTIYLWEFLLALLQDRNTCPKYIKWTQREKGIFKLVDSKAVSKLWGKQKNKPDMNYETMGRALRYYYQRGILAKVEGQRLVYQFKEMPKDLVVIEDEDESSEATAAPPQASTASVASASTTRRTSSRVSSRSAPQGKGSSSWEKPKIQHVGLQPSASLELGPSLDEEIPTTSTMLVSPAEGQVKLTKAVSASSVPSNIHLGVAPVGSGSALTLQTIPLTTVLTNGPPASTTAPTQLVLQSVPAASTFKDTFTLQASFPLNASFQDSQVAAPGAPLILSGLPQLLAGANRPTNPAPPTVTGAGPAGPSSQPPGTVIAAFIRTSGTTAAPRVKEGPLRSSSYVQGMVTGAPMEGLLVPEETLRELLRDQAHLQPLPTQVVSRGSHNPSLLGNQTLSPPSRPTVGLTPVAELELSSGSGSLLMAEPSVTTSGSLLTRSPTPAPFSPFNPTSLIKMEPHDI
# Summary of the method: as §1
# ELK4 = molecular target: T3, ELK4 (Homo sapiens, UniProt P28324-2 1-405); conditions: protein: recombinant; tags: N-terminal GST; dsDNA, one strand shown
# T3 sequence: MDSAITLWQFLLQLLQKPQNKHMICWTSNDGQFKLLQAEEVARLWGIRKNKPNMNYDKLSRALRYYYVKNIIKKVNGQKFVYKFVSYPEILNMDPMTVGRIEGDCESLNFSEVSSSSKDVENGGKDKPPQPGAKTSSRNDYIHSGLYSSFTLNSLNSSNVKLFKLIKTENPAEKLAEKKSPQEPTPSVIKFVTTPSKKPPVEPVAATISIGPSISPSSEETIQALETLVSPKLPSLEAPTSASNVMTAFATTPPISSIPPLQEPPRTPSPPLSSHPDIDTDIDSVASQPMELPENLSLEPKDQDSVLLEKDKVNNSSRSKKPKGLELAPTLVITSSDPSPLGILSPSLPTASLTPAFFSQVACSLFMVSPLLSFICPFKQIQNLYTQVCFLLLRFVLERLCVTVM
# Summary of the method: as §1
# ETV2 = molecular target: T4, ETV2 (Homo sapiens, UniProt O00321 1-342); conditions: protein: recombinant; tags: N-terminal GST; dsDNA, one strand shown
# T4 sequence: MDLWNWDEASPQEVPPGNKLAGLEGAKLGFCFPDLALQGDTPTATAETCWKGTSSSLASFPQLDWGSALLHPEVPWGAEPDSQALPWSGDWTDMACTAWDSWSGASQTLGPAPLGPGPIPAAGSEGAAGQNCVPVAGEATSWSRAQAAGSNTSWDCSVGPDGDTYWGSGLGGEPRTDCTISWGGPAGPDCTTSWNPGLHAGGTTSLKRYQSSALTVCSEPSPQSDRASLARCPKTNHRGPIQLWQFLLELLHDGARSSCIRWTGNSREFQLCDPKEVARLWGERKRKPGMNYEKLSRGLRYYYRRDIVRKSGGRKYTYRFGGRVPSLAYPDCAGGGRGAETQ
# Summary of the method: as §1
# ELF3 = molecular target: T5, ELF3 (Homo sapiens, UniProt P78545 1-371); conditions: protein: recombinant; tags: N-terminal GST; dsDNA, one strand shown
# T5 sequence: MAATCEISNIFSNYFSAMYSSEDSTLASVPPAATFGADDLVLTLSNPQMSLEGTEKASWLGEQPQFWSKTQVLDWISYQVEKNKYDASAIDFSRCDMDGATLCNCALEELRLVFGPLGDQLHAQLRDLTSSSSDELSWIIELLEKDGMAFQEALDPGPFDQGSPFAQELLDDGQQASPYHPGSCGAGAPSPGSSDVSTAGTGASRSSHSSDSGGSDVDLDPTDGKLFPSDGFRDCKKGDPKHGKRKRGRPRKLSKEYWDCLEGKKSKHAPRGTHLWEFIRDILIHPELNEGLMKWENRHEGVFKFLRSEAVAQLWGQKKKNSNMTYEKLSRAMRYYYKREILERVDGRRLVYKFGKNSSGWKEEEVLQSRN
# Summary of the method: as §1
# CRX = CRX (Homo sapiens, UniProt O43186 1-299); conditions: protein: recombinant; tags: N-terminal GST; dsDNA, one strand shown
# Chain of CRX (O43186 whole entry): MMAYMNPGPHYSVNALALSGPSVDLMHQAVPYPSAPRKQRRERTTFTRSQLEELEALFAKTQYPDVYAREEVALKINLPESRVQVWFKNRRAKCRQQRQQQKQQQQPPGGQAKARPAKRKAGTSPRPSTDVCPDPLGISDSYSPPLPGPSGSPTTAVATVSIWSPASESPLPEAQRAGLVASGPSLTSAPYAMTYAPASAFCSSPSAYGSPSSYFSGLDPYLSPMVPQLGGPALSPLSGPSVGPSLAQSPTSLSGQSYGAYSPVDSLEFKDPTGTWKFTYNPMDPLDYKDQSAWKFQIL
# Summary of the method: as §1
# ETV1 = ETV1 (Homo sapiens, UniProt P50549 1-477); conditions: protein: recombinant; tags: N-terminal GST; dsDNA, one strand shown
# Chain of ETV1 (P50549 whole entry): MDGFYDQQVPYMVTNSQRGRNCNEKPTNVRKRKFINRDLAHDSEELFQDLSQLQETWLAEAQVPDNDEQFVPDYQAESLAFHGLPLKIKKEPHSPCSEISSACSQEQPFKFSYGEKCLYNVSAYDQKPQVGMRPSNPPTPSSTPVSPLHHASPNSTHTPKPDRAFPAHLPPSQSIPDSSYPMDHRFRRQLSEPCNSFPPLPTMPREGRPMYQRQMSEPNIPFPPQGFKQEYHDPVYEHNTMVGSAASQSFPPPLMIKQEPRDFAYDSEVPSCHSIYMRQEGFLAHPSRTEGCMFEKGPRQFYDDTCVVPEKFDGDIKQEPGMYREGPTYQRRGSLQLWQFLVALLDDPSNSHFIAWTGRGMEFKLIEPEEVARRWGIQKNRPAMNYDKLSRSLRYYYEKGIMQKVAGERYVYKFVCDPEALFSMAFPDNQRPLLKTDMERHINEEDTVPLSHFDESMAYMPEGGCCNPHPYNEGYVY
# Summary of the method: as §1
# ERF = molecular target: T6, ERF (Homo sapiens, UniProt P50548 1-548); conditions: protein: recombinant; tags: N-terminal GST; dsDNA, one strand shown
# T6 sequence: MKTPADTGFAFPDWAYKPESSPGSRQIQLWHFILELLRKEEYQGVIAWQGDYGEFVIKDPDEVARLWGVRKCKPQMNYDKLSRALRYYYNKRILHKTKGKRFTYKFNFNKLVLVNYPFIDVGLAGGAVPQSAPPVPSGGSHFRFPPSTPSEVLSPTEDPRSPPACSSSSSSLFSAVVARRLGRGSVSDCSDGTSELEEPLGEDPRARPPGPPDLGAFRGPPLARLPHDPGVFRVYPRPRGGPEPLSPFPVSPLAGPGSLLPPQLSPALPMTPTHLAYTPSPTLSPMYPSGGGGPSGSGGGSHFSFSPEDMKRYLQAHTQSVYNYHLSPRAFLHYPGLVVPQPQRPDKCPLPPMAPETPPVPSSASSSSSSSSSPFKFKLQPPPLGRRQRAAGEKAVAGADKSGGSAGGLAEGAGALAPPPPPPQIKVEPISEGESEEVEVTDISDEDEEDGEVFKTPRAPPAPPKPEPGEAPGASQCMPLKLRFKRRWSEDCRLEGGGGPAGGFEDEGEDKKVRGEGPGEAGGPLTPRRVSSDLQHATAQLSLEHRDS
# Summary of the method: as §1
# ETV3L = molecular target: T7, ETV3L (Homo sapiens, UniProt Q6ZN32 1-361); conditions: protein: recombinant; tags: N-terminal GST; dsDNA, one strand shown
# T7 sequence: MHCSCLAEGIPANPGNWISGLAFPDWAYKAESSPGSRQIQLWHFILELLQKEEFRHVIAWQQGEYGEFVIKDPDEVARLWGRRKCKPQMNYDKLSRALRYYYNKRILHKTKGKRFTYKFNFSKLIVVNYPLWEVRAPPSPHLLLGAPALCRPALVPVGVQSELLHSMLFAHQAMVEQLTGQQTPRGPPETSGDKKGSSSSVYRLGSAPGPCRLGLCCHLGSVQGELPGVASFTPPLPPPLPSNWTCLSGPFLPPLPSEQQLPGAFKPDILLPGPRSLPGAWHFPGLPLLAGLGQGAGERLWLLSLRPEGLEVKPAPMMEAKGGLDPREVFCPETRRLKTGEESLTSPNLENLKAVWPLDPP
# Summary of the method: as §1
# ETS2 = molecular target: T8, ETS2 (Homo sapiens, UniProt P15036 1-469); conditions: protein: recombinant; tags: N-terminal GST; dsDNA, one strand shown
# T8 sequence: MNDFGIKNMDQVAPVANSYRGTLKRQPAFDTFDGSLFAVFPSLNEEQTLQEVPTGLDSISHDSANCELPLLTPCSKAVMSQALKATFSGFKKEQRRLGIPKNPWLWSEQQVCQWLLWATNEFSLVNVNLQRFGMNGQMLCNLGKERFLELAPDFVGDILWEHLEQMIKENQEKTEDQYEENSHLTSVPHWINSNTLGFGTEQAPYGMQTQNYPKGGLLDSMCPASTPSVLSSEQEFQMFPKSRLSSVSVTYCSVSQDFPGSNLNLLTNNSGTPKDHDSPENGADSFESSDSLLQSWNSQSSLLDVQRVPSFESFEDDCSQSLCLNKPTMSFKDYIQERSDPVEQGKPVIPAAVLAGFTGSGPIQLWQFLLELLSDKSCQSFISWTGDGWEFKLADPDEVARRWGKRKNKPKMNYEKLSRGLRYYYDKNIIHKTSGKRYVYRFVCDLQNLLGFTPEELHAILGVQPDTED
# Summary of the method: as §1
# SPDEF = molecular target: T9, SPDEF (Homo sapiens, UniProt O95238 1-335); conditions: protein: recombinant; tags: N-terminal GST; dsDNA, one strand shown
# T9 sequence: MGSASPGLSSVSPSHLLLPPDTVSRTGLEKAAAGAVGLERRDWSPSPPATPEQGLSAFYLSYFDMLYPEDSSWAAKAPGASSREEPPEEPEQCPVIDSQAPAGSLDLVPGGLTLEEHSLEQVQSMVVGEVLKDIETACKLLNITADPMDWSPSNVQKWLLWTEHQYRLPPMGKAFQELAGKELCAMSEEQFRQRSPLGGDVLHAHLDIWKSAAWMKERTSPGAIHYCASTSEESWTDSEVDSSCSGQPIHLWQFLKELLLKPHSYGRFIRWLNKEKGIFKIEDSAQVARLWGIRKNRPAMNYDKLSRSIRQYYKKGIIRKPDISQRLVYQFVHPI
# Summary of the method: as §1
# ETV7 = molecular target: T10, ETV7 (Homo sapiens, UniProt Q9Y603 1-341); conditions: protein: recombinant; tags: N-terminal GST; dsDNA, one strand shown
# T10 sequence: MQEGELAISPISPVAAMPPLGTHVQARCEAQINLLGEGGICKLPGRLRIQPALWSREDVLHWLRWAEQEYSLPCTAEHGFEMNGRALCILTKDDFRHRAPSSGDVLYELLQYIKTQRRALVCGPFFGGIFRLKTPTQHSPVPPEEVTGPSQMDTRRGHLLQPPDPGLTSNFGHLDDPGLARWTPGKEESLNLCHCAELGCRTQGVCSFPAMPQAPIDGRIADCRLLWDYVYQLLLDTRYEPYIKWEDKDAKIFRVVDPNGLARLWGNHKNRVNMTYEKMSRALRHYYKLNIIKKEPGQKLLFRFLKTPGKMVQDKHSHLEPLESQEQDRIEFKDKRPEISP
# Summary of the method: as §1
# ELF5 = molecular target: T11, ELF5 (Homo sapiens, UniProt Q9UKW6-2 1-255); conditions: protein: recombinant; tags: N-terminal GST; dsDNA, one strand shown
# T11 sequence: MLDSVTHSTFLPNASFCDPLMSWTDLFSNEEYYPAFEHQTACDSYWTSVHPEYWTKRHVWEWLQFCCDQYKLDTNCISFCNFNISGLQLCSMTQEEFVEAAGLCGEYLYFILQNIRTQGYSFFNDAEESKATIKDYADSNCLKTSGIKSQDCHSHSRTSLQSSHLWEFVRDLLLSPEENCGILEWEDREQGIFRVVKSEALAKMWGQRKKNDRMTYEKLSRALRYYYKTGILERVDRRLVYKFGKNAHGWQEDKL
# Summary of the method: as §1
# ETV3 = molecular target: T12, ETV3 (Homo sapiens, UniProt P41162-2 1-143); conditions: protein: recombinant; tags: N-terminal GST; dsDNA, one strand shown
# T12 sequence: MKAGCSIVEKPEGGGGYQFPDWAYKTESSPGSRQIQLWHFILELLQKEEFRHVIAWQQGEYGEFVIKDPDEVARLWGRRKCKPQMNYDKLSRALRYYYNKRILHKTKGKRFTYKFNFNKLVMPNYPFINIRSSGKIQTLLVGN
# Summary of the method: as §1
# ETV6 = ETV6 (Homo sapiens, UniProt P41212 1-452); conditions: protein: recombinant; tags: N-terminal GST; dsDNA, one strand shown
# Chain of ETV6 (P41212 whole entry): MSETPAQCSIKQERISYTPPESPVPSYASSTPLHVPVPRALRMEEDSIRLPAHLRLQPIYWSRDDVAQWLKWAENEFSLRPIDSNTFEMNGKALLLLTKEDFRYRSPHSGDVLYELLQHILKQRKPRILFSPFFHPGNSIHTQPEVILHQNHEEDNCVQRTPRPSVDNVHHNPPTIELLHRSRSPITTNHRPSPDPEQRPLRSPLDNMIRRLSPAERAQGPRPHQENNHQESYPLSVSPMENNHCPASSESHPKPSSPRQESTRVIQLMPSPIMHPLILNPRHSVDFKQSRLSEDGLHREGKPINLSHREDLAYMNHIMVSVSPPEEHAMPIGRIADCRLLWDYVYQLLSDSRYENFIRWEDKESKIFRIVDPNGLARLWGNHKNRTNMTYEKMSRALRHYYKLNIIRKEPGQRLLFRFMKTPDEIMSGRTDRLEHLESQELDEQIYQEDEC
# Summary of the method: as §1
sequence,measurement,setting,value
AATGTA,binding signal,FEV,"1.12 fold enrichment (6-mer frequency, TF over GST control)"
same,binding signal,ETV5,"1.11 fold enrichment (6-mer frequency, TF over GST control)"
same,binding signal,HSF1,"1.16 fold enrichment (6-mer frequency, TF over GST control)"
same,binding signal,SPIC,"1.12 fold enrichment (6-mer frequency, TF over GST control)"
same,binding signal,ELF4,"1.11 fold enrichment (6-mer frequency, TF over GST control)"
same,binding signal,ELK4,"1.32 fold enrichment (6-mer frequency, TF over GST control)"
same,binding signal,ETV2,"1.32 fold enrichment (6-mer frequency, TF over GST control)"
same,binding signal,ELF3,"1.16 fold enrichment (6-mer frequency, TF over GST control)"
same,binding signal,CRX,"1.1 fold enrichment (6-mer frequency, TF over GST control)"
same,binding signal,ETV1,"1.23 fold enrichment (6-mer frequency, TF over GST control)"
same,binding signal,ERF,"1.14 fold enrichment (6-mer frequency, TF over GST control)"
same,binding signal,ETV3L,"1.1 fold enrichment (6-mer frequency, TF over GST control)"
same,binding signal,ETS2,"1.25 fold enrichment (6-mer frequency, TF over GST control)"
same,binding signal,SPDEF,"1.2 fold enrichment (6-mer frequency, TF over GST control)"
same,binding signal,ETV7,"1.15 fold enrichment (6-mer frequency, TF over GST control)"
same,binding signal,ELF5,"1.21 fold enrichment (6-mer frequency, TF over GST control)"
same,binding signal,ETV3,"1.17 fold enrichment (6-mer frequency, TF over GST control)"
same,binding signal,ETV6,"1.15 fold enrichment (6-mer frequency, TF over GST control)"
